Here are results for 15 sequences from article PMC3218832.

Among the targets are RELARELA (p65 homodimer) (Homo sapiens, UniProt Q04206 1-307); p50p50 homodimer (Homo sapiens, UniProt P19838 7-356); RELB subunit;p50 subunit (Homo sapiens;Homo sapiens, UniProt Q01201;P19838 120-401;7-356).
Holding throughout (test): protein binding microarray; high values mean tight binding
What all share (details): dsDNA, one strand shown

A further experiment addresses T1, p52p52 homodimer (Homo sapiens, UniProt Q00653 4-332).
T1 sequence: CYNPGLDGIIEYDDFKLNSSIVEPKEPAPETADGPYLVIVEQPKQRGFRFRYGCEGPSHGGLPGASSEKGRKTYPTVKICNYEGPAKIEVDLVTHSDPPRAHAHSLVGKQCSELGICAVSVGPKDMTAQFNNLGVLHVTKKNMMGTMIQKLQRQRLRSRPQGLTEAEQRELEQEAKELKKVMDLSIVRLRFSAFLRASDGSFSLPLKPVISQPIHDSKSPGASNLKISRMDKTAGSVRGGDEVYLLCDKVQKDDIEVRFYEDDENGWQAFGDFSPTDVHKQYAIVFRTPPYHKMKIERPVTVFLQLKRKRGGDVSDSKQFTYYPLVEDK

The target in experiment [1] is RELA (p65) subunit of heterodimer;p50 subunit (Homo sapiens;Homo sapiens, UniProt Q04206;P19838 1-307;7-356).
Chain of RELA (p65) subunit of heterodimer;p50 subunit (Q04206 1-307, chain 1 of 2): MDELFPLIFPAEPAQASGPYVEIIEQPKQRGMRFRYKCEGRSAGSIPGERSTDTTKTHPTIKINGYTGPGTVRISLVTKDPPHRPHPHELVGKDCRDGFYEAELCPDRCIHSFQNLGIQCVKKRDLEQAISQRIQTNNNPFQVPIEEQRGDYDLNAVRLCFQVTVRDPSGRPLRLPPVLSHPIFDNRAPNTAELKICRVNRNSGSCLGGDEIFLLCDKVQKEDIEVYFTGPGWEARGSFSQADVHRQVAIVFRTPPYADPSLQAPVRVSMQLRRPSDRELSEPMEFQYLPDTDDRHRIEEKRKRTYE
Chain of RELA (p65) subunit of heterodimer;p50 subunit (P19838 7-356, chain 2 of 2): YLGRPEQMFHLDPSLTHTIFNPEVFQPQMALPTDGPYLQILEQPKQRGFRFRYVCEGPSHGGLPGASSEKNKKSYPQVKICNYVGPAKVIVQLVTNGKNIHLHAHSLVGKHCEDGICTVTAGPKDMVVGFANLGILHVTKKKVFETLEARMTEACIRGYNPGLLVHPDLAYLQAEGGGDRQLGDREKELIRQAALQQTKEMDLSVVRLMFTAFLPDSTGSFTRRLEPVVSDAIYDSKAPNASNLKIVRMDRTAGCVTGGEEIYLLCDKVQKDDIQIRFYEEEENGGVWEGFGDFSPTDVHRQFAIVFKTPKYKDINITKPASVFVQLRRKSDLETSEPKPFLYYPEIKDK
Experiment [2] addresses RELA (p65) subunit of heterodimer;p52 subunit (Homo sapiens;Homo sapiens, UniProt Q04206;Q00653 1-307;4-332).
The next experiment addresses T2, RELB subunit;p52 subunit (Homo sapiens;Homo sapiens, UniProt Q01201;Q00653 120-401;4-332).
T2 sequence 1: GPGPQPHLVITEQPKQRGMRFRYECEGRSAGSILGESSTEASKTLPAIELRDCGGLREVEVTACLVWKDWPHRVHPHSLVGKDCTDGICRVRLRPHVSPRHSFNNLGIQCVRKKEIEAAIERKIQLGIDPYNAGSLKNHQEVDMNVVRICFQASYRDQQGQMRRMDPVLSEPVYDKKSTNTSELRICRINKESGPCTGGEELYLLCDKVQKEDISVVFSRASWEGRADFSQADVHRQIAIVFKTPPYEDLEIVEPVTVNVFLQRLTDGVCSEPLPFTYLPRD
T2 sequence 2: T1 sequence

Experiment [3] deals with C-Rel subunit;p50 subunit (Homo sapiens;Homo sapiens, UniProt Q04864;P19838 1-285;7-356).
The target of experiment [4] is T3, C-Rel subunit;p52 subunit (Homo sapiens;Homo sapiens, UniProt Q04864;Q00653 1-285;4-332).
T3 sequence 1: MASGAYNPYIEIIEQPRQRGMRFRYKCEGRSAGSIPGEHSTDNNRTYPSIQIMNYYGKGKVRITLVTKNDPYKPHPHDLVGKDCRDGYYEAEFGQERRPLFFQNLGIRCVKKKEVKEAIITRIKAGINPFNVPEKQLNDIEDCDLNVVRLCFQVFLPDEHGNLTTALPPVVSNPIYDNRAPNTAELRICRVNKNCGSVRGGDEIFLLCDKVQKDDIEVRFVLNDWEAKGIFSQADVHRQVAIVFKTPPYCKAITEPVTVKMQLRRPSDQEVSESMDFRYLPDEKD
T3 sequence 2: T1 sequence

Chain of RELARELA (p65 homodimer) (Q04206 1-307): as the sequence (Q04206 1-307, chain 1 of 2) above
Chain of p50p50 homodimer (P19838 7-356): as the sequence (P19838 7-356, chain 2 of 2) above

Consider AGAAGATTCCT, for which the binding signal is 0.055 z-score with RELARELA (p65 homodimer); -1.1 z-score with p50p50 homodimer; -0.567 z-score with p52p52 homodimer; -0.642 z-score in experiment [1]; -0.681 z-score in experiment [2]; -0.914 z-score with RELB subunit;p50 subunit. Further, the binding signal with RELB subunit;p52 subunit was -0.843 z-score; in [3], -0.495 z-score; in [4], -0.373 z-score.
Regarding GGGTGTTTCCT, the binding signal in the experiment with RELARELA (p65 homodimer) is 1.42 z-score; with p50p50 homodimer, 0.575 z-score; with p52p52 homodimer, 1.06 z-score; in experiment [1] it was 0.736 z-score; in experiment [2] it was 0.987 z-score; with RELB subunit;p50 subunit, 0.102 z-score. The values for the binding signal (in the experiment with RELB subunit;p52 subunit; in experiment [3]; in experiment [4]) were 1.16 z-score, 0.695 z-score and 1.43 z-score, respectively.
As to AAGATTTCCCC, the binding signal was 2.26 z-score in the experiment with RELARELA (p65 homodimer); 1.48 z-score with p50p50 homodimer; 2.39 z-score in the experiment with p52p52 homodimer; 2.11 z-score in experiment [1]; 2 z-score in [2]; 2.3 z-score with RELB subunit;p50 subunit. Also, the values for the binding signal (with RELB subunit;p52 subunit; in experiment [3]; in experiment [4]) were 2.17 z-score, 1.73 z-score and 2.03 z-score, respectively.
As for AGGTGTGCCCT, the binding signal is -0.542 z-score with RELARELA (p65 homodimer); -1.63 z-score with p50p50 homodimer; -0.541 z-score with p52p52 homodimer; -0.712 z-score in [1]; -0.661 z-score in [2]; -0.956 z-score with RELB subunit;p50 subunit. The figures for the binding signal (with RELB subunit;p52 subunit; in experiment [3]; in [4]) were -0.903 z-score, -0.883 z-score and -0.535 z-score, respectively.
Regarding AAAGTCATCCC, the binding signal was -0.416 z-score with RELARELA (p65 homodimer); -0.925 z-score with p50p50 homodimer; -0.412 z-score with p52p52 homodimer; -1.01 z-score in experiment [1]; -0.716 z-score in [2]; -0.587 z-score with RELB subunit;p50 subunit. Further, the binding signal with RELB subunit;p52 subunit was -0.628 z-score; in experiment [3] it was -0.836 z-score; in experiment [4], -0.699 z-score.
For the sequence GAAGGGCTCCC, the binding signal with RELARELA (p65 homodimer) is -1.08 z-score; in the experiment with p50p50 homodimer it was -1.07 z-score; with p52p52 homodimer, -0.651 z-score; in experiment [1] it was -0.8 z-score; in [2] it was -0.916 z-score; with RELB subunit;p50 subunit, -0.771 z-score. The binding signal was -0.771 z-score with RELB subunit;p52 subunit, -1.05 z-score in experiment [3] and -0.778 z-score in experiment [4].
In the case of GAATGTTTCCC, the binding signal stood at 2.03 z-score with RELARELA (p65 homodimer); 0.423 z-score with p50p50 homodimer; 0.332 z-score with p52p52 homodimer; 1.09 z-score in [1]; 0.797 z-score in [2]; 0.422 z-score with RELB subunit;p50 subunit. The binding signal with RELB subunit;p52 subunit worked out at 0.655 z-score; in [3], 1.2 z-score; in experiment [4], 0.614 z-score.
For CGAAATCCCCC, the binding signal with RELARELA (p65 homodimer) amounted to 1.7 z-score; with p50p50 homodimer it was 1.64 z-score; with p52p52 homodimer, 2.27 z-score; in experiment [1], 2.33 z-score; in experiment [2], 2.13 z-score; with RELB subunit;p50 subunit it was 2.58 z-score. Also, the binding signal in the experiment with RELB subunit;p52 subunit turned out to be 2.42 z-score; in [3] it was 1.83 z-score; in [4], 2.36 z-score.
For the sequence GAGTTGCCCCC, the binding signal with RELARELA (p65 homodimer) is 0.487 z-score; with p50p50 homodimer it was 1.04 z-score; with p52p52 homodimer it was 0.557 z-score; in [1], 1.06 z-score; in [2], 0.811 z-score; with RELB subunit;p50 subunit, 0.918 z-score. Further, the binding signal with RELB subunit;p52 subunit worked out at 0.947 z-score; in experiment [3] it was 1.16 z-score; in experiment [4], 0.676 z-score.
For the sequence AGATGAACCCC, the binding signal in the experiment with RELARELA (p65 homodimer) is -0.232 z-score; with p50p50 homodimer, -0.284 z-score; with p52p52 homodimer, -0.287 z-score; in experiment [1] it was -0.402 z-score; in experiment [2] it was -0.342 z-score; with RELB subunit;p50 subunit it was -0.255 z-score. Further, the binding signal with RELB subunit;p52 subunit is -0.0728 z-score; in experiment [3], -0.464 z-score; in [4], -0.256 z-score.
AAAATAGTCCT: the binding signal in the experiment with RELARELA (p65 homodimer) is -0.023 z-score; with p50p50 homodimer, -0.728 z-score; with p52p52 homodimer, -0.497 z-score; in [1] it was -0.709 z-score; in experiment [2], -0.767 z-score; with RELB subunit;p50 subunit, -0.806 z-score. Moreover, the results for the binding signal (with RELB subunit;p52 subunit; in experiment [3]; in experiment [4]) were -0.856 z-score, -0.761 z-score and -0.606 z-score, respectively.
With GGGTGCTCCCT, the binding signal was -0.519 z-score in the experiment with RELARELA (p65 homodimer); 0.136 z-score with p50p50 homodimer; 0.0774 z-score in the experiment with p52p52 homodimer; -0.166 z-score in experiment [1]; 0.115 z-score in [2]; -0.21 z-score with RELB subunit;p50 subunit. The binding signal was -0.168 z-score with RELB subunit;p52 subunit, -0.0364 z-score in experiment [3] and 0.178 z-score in experiment [4].
As to GAATAGCTCCC, the binding signal in the experiment with RELARELA (p65 homodimer) is -0.473 z-score; in the experiment with p50p50 homodimer it was -0.795 z-score; with p52p52 homodimer, -0.577 z-score; in experiment [1] it was -0.627 z-score; in experiment [2], -0.84 z-score; with RELB subunit;p50 subunit it was -0.753 z-score. In addition, the binding signal with RELB subunit;p52 subunit was -0.873 z-score; in experiment [3] it was -1.16 z-score; in [4], -0.82 z-score.
Regarding GGAAATTTCCT, the binding signal with RELARELA (p65 homodimer) is 3.45 z-score; with p50p50 homodimer it was 0.318 z-score; with p52p52 homodimer, 0.15 z-score; in experiment [1] it was 1.83 z-score; in experiment [2], 1.22 z-score; with RELB subunit;p50 subunit, 0.0518 z-score. Moreover, the figures for the binding signal (in the experiment with RELB subunit;p52 subunit; in experiment [3]; in experiment [4]) were 0.485 z-score, 0.9 z-score and 1.42 z-score, respectively.
As for CAAGGCCCCCT, the binding signal is -1.53 z-score with RELARELA (p65 homodimer); 0.645 z-score in the experiment with p50p50 homodimer; 0.212 z-score in the experiment with p52p52 homodimer; 0.0559 z-score in [1]; 0.254 z-score in experiment [2]; 0.314 z-score with RELB subunit;p50 subunit. Moreover, the binding signal in the experiment with RELB subunit;p52 subunit is 0.508 z-score; in experiment [3] it was -0.126 z-score; in experiment [4] it was -0.139 z-score.
